In PubChem BioAssay (Tox21):
Inconclusive results are not listed. The source made the active and inactive calls. Calls follow the shape of the dose curve; as a rule, active = well fitted activation curve with a large enough effect in the signal ratio in the repeat runs (not every such curve was filed as active); inconclusive = weak or mixed curves, or effect the other way; inactive = flat fitted curve, though single readings scatter; the % refers to the signal ratio.

Assay: qHTS assay to identify small molecule agonists of the endoplasmic reticulum stress response signaling pathway (AID 1159516)
Conditions: ESRE-bla HeLa, ER stress beta-lactamase reporter, 5 h; series mostly up to 61 µM
From the text: National Center for Advancing Translational Sciences [NCATS]
NIH Chemical Genomics Center [NCGC]
U.S. Environmental Protection Agency [EPA]
National Institutes of Environmental Health Sciences [NIEHS]
National Toxicology Program [NTP]
U.S. Food and Drug Administration [FDA]
Endoplasmic Reticulum (ER) plays an important role in cellular signaling, protein folding/maturation, stress response, lipid biosynthesis, calcium storage and release etc. Under stress conditions, proteins in ER misfold or unfold, and leading to the expression of ER stress responsive genes. ER stress has been associated with a variety of pathophysiological conditions such as cancer, inflammation, neurodegenerative diseases, diabetes, ischemic heart disease etc. To identify the compounds that induce ER stress response, an ER stress reporter cell line, CellSensor ESRE-bla HeLa (Life Technologies, Carlsbad, CA) containing a beta-lactamase reporter gene under control of the Endoplasmic reticulum Stress Response Element (ESRE) was used to screen Tox21 10K compound library.
Tox21 Assay Protocol Summary:
ESRE-bla HeLa cells were dispensed at 1,500 cells/6 uL of assay medium per well into black wall/clear-bottom 1536-well plates using a Multidrop Combi (ThermoFisher Scientific, Waltham, MA) dispenser. After the assay plates were incubated at 37 C and 5% CO2 for an overnight, 23 nL of compounds dissolved in DMSO, positive controls or DMSO only was transferred to the assay plate by a Pintool station (Kalypsys, San Diego, CA). The assay plates were incubated at 37 C and 5% CO2 for 5 hr. One uL of LiveBLAzer B/G FRET substrate (Life Technologies) was added using a Flying Reagent Dispenser (Aurora Discovery, San Diego, CA) and the plates were incubated at room temperature for 2 hr. Fluorescence intensity (405 nm excitation, 460 nm and 530 nm emissions) was measured using an Envision plate reader (PerkinElmer, Shelton, CT).

Q: Which outcome does the source give for `CC(=O)CC(C)(C)O` here?
A: The outcome was “inactive”.

Q: Which outcome does the source give for `CC(C)OP(=O)(CP(=O)(OC(C)C)OC(C)C)OC(C)C` here?
A: The outcome was “inactive”.

Q: With `O=C(O)/C=C/C(=O)O` as the compound, how does the outcome read?
A: The outcome was “inactive”.

Q: With `CCCCC(C=O)CC` (stereo not given) as the compound, how does the outcome read?
A: The outcome was “inactive”.

Q: For `Cc1ccc(C(C)C)c(O)c1`, which outcome is on record?
A: Its outcome is “inactive”.

Q: For `N#Cc1ccccc1`, which outcome is on record?
A: The outcome was “inactive”.

Q: For `CC(C)(C#N)c1cc(Cn2cncn2)cc(C(C)(C)C#N)c1`, which outcome is on record?
A: Its outcome is “inactive”.

Q: For `O=C1CCCC1`, which outcome is on record?
A: The outcome was “inactive”.

Q: With `OC1C(O)C(O)C(O)C(O)C1O` (stereo not given) as the compound, how does the outcome read?
A: The outcome was “inactive”.

Q: With `CCO[Si](CCCN)(OCC)OCC` as the compound, how does the outcome read?
A: The outcome was “inactive”.

Q: With `Nc1ccc(Cl)c(N)c1` as the compound, how does the outcome read?
A: The outcome was “inactive”.

Q: For `CN(C)c1ccc(O)c2c1C[C@H]1C[C@H]3[C@H](N(C)C)C(=O)C(C(N)=O)=C(O)[C@@]3(O)C(=O)C1=C2O`, which outcome is on record?
A: The outcome was “inactive”.

Q: Which outcome does the source give for `CC(CCl)OP(=O)(OC(C)CCl)OC(C)CCl` (stereo not given) here?
A: Its outcome is “inactive”.

Q: With `CCCCCCC=O` as the compound, how does the outcome read?
A: The outcome was “inactive”.

Q: For `CC(C)c1cccc(C(C)C)c1`, which outcome is on record?
A: Its outcome is “inactive”.

Q: For `COCCCN`, which outcome is on record?
A: Its outcome is “inactive”.

Q: For `CC(C)OC(=O)COc1ccc(Cl)cc1Cl`, which outcome is on record?
A: The outcome was “inactive”.

Q: With `COc1ccc(CCC(C)=O)cc1` as the compound, how does the outcome read?
A: Its outcome is “inactive”.

Q: With `CN1C(=O)CC[C@H]1c1cccnc1` as the compound, how does the outcome read?
A: Its outcome is “inactive”.

Q: Which outcome does the source give for `CCO[Si](CCC#N)(OCC)OCC` here?
A: Its outcome is “inactive”.

Q: With `COCCOC(=O)c1ccccc1C(=O)OCCOC` as the compound, how does the outcome read?
A: Its outcome is “inactive”.

Q: With `O=C(O)c1cc2ccccc2cc1O` as the compound, how does the outcome read?
A: Its outcome is “inactive”.

Q: Which outcome does the source give for `C=Cc1ccc(C)cc1` here?
A: Its outcome is “inactive”.

Q: With `CC(=O)OCc1ccccc1` as the compound, how does the outcome read?
A: The outcome was “inactive”.

Q: With `O=C(O)c1ccc(S(=O)(=O)N(Cl)Cl)cc1` as the compound, how does the outcome read?
A: Its outcome is “inactive”.

Q: Which outcome does the source give for `CN(C)CCOC(=O)COc1ccc(Cl)cc1` here?
A: Its outcome is “inactive”.

Q: With `O=C(O)CCCCCCCCC(=O)O` as the compound, how does the outcome read?
A: The outcome was “inactive”.

Q: With `C=CCc1ccc(OC)c(OC)c1` as the compound, how does the outcome read?
A: Its outcome is “inactive”.

Q: For `CCCCCCO`, which outcome is on record?
A: The outcome was “inactive”.

Q: Which outcome does the source give for `Brc1ccc(Br)c(Br)c1` here?
A: Its outcome is “inactive”.

Q: For `COc1ccc(C)cc1N`, which outcome is on record?
A: Its outcome is “inactive”.

Q: For `CC(C)(C)c1cc(Cc2cc(C(C)(C)C)c(O)c(C(C)(C)C)c2)cc(C(C)(C)C)c1O`, which outcome is on record?
A: Its outcome is “inactive”.

Q: For `CCNc1cccc(C)c1`, which outcome is on record?
A: The outcome was “inactive”.

Q: Which outcome does the source give for `CC(CCO)CC(C)(C)C` (stereo not given) here?
A: Its outcome is “inactive”.

Q: Which outcome does the source give for `CCCCCC(=O)O` here?
A: Its outcome is “inactive”.

Q: With `CCc1ccccc1CC` as the compound, how does the outcome read?
A: The outcome was “inactive”.

Q: Which outcome does the source give for `CNC(=S)N(C)C` here?
A: The outcome was “inactive”.

Q: Which outcome does the source give for `OCc1ccccc1` here?
A: The outcome was “inactive”.

Q: With `Clc1ccccn1` as the compound, how does the outcome read?
A: Its outcome is “inactive”.

Q: For `O=C(OCC1CCC2OC2C1)C1CCC2OC2C1` (stereo not given), which outcome is on record?
A: Its outcome is “inactive”.
